Data taken from PubChem BioAssay (Tox21).
Inconclusive results are not listed. Calls of active or inactive are those of the source. Unless noted, calls come from the whole dose curve; as a rule, active = well fitted curve in the direction sought with a large enough effect in the repeat runs; inconclusive = weak or mixed curves; inactive = no such curve, though single readings can be large; an effect the other way counts as inactive or inconclusive.

Tests used:
[1] = qHTS assay to identify small molecule agonists of the hypoxia (HIF-1) signaling pathway - cell viability counter screen (AID 1224844; calls by dose curve; note: nearly all actives have a fitted effect of over 50% in size)
Outline: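 HRE-bla ME-180 cells in medium with 0.5% dialyzed FBS were preincubated 5 hrs at 37C, exposed to compounds for 17 hrs, then viability was read as CellTiter-Glo luminescence after 30 min at room temperature, in the reporter wells.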

[2] = qHTS assay to identify small molecule agonists of H2AX (AID 1224845; active = well fitted activation curve with a large enough effect in the signal ratio in the repeat runs, not every such curve was filed as active; the % refers to the signal ratio)
Outline: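 Wild-type CHO-K1 cells, plated overnight, exposed 3hr at 37C to 15 concentrations (0.76% DMSO final). Lysed, then HTRF anti-pH2AX (S139) cryptate and anti-H2AX-d2 antibodies, 24 hr room temperature; 665/620 nm emission read.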

[3] = qHTS assay to identify small molecule agonists of the hypoxia (HIF-1) signaling pathway (AID 1224846; active = well fitted activation curve with a large enough effect in the signal ratio in the repeat runs, not every such curve was filed as active; the % refers to the signal ratio)
Outline: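 HRE-bla ME-180 cells (beta-lactamase reporter under hypoxia response element) were plated at 2,000 cells/well in medium with 0.5% dialyzed FBS, rested 5 hrs, then given compounds in DMSO for 17 hrs at 37C, 5% CO2. Reporter induction was read with CCF4-AM FRET substrate.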

[4] = qHTS assay to identify small molecule agonists of H2AX - cell viability counter screen (AID 1224847; calls by dose curve; note: top concentration of the series differs between compounds; nearly all actives have a fitted effect of over 30% in size)
Outline: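 CHO-K1 cells plated overnight at 37C, then exposed 3 h at 37C to compounds at 15 concentrations (0.76% DMSO final). Viability by CellTiter-Glo luminescence after 30 min at room temperature.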

[5] = qHTS assay to identify small molecule antagonists of the estrogen related receptor (ERR) signaling pathway from Tox21 library (AID 1224848); note: nearly all actives have a fitted effect of over 50% in size
Outline: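 Luminescent reporter read-out (ONE-Glo) from NTP's ERR cell line after 18 h treatment at 37 C with DMSO-dissolved Tox21 compounds; cells pre-plated 6 h beforehand at 2,000 per well.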

[6] = qHTS assay to identify small molecule agonists of the estrogen related receptor (ERR) signaling pathway from Tox21 library (AID 1224849; calls by dose curve; note: nearly all actives have a fitted effect of over 15% in size); conditions: ERR reporter cell line, ONE-Glo luciferase, 18 h
Outline: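 ERR reporter cell line (NTP) seeded, rested 6 h at 37 C/5% CO2, then pinned with Tox21 compounds in DMSO. After 18 h at 37 C, ONE-Glo luciferase luminescence was read following 30 min at room temperature.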

[7] = qHTS RealTime-Glo MT Cell Viability Assay in HEK293 cells - 32 hour (AID 1224868); note: nearly all actives have a fitted effect of over 50% in size; note: potency is the fitted concentration of half-maximal effect; for activity change, negative = cytotoxic: top concentration of the series differs between compounds
Outline: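 Luminescence generated by NanoLuc from substrate produced by living HEK293 cells served as the viability signal. Each value reflects the reading at its stated time point during continuous 40 h compound exposure at 37 C.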

[8] = A CellTox Green Cytotoxicity Assay to monitor cytotoxicity in HEK293 cells - 0 hour (AID 1224869); note: nearly all actives have a fitted effect of over 50% in size
Outline: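 HEK293 cells premixed with CellTox Green dye were seeded at 600 cells/well and left 5 h at 37 C/5% CO2 before pin transfer of 23 nL compound in DMSO. Fluorescence from dye bound to dead-cell DNA was read during 40 h treatment.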

[9] = qHTS RealTime-Glo MT Cell Viability Assay in HepG2 cells - 40 hour (AID 1224870); note: nearly all actives have a fitted effect of over 50% in size
Outline: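 HepG2 cells (600/well) mixed with RealTime-Glo MT reagent, settled 5 h at 37 C/5% CO2 before compound addition. Nonlytic NanoLuc luminescence from viable-cell prosubstrate reduction read repeatedly during 40 h treatment at 37 C.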

[10] = qHTS RealTime-Glo MT Cell Viability Assay in HepG2 cells - 24 hour (AID 1224867); note: nearly all actives have a fitted effect of over 50% in size
Outline: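 Tox21 10K library screened in qHTS format on HepG2 cells carrying RealTime-Glo reagents. Compounds were added after a 5 h preincubation, and the luminescent signal from continuous culture was measured repeatedly during 40 h treatment.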
% is set by controls: 0 for no effect and ±100 for the full control effect.

OC[C@H]1O[C@H](O[C@H]2O[C@H](CO)[C@@H](O)[C@H](O)[C@H]2O)[C@H](O)[C@@H](O)[C@@H]1O
inactive: Potency [1] | Potency [2] | Potency [3] | Potency [4] | Potency [5] | activity change, positive = activation ([6]; at 92.4 µM (top of the series)) 8.53% | Potency [7] | Potency [8] | Potency [9]

Cc1c(F)c(N2CCNC(C)C2)cc2c1c(=O)c(C(=O)O)cn2C1CC1 (centres undefined)
inactive: Potency [1] | Potency [2] | Potency [3] | Potency [4] | Potency [5] | activity change, positive = activation ([6]; at 42.5 µM (top of the series)) 9.53% | Potency [10] | Potency [7] | Potency [8] | Potency [9]

CCC(=O)C(=O)CC
inactive: Potency [1] | Potency [2] | Potency [3] | Potency [4] | Potency [5] | activity change, positive = activation ([6]; at 92.4 µM (top of the series)) -15.7% | Potency [10] | Potency [8] | Potency [9]

CC[N+](CC)(CC)CCOC(=O)C(C1CCCC1)C1CCCC1
inactive: Potency [1] | Potency [2] | Potency [3] | Potency [4] | activity change, positive = activation ([6]; at 42.5 µM (top of the series)) -21.2% | Potency [10] | Potency [8] | Potency [9]

COc1ccc(-c2coc3cc(O)ccc3c2=O)cc1
inactive: Potency [1] | Potency [2] | Potency [3] | Potency [4] | Potency [10] | Potency [7] | Potency [8] | Potency [9]

C1CCC(SSC2CCCCC2)CC1
inactive: Potency [1] | Potency [2] | Potency [3] | Potency [4] | Potency [5] | activity change, positive = activation ([6]; at 92.4 µM (top of the series)) 5.57% | Potency [10] | Potency [7] | Potency [8] | Potency [9]

Cc1c(N)cccc1C(F)(F)F
inactive: Potency [1] | Potency [2] | Potency [3] | Potency [4] | Potency [5] | activity change, positive = activation ([6]; at 42.5 µM (top of the series)) 6.86% | Potency [7] | Potency [8]

Cc1ccc(C(=O)O)cc1
inactive: Potency [1] | Potency [2] | Potency [3] | Potency [4] | Potency [5] | activity change, positive = activation ([6]; at 92.4 µM (top of the series)) -0.305% | Potency [10] | Potency [7] | Potency [8] | Potency [9]

CCc1cccc(CC)c1NC(=O)CN(CC(=O)O)CC(=O)O
inactive: Potency [1] | Potency [2] | Potency [3] | Potency [4] | Potency [10] | Potency [7] | Potency [8] | Potency [9]

CCCCCCCC/C=C\CCCCCCCCN
active: Potency [7] 23.9 µM
inactive: Potency [1] | Potency [2] | Potency [3] | Potency [4] | Potency [5] | activity change, positive = activation ([6]; at 42.5 µM (top of the series)) -2.95%

CCCCCc1ccc(Cl)cc1
inactive: Potency [1] | Potency [2] | Potency [3] | Potency [4] | Potency [5] | activity change, positive = activation ([6]; at 92.4 µM (top of the series)) -14.2% | Potency [10] | Potency [8] | Potency [9]
active: Potency [7] 15.5 µM

NC[C@H]1O[C@H](O[C@H]2[C@H](O[C@@H]3O[C@H](CO)[C@@H](O)[C@H]3O)C(O)[C@H](N)C[C@@H]2N)[C@H](N)[C@@H](O)[C@@H]1O (some centres undefined)
inactive: activity change, negative = cytotoxicity [1] -1.39% [at 6.97 µM] | activation (H2AX phosphorylation) [2] -1.16% [at 14 µM] | activation [3] -1.07% [at 7.01 µM] | activity change, negative = cytotoxicity [4] -3.49% [at 14 µM] | activity change, negative = cytotoxicity [10] -0.277% [at 6.97 µM] | activity change, negative = cytotoxic [7] 4.84% [at 6.97 µM] | cytotoxicity [8] -7.77% [at 6.97 µM] | activity change, negative = cytotoxic [9] 0.986% [at 6.97 µM]

COC(=O)c1ccccc1C
inactive: Potency [1] | Potency [2] | Potency [3] | Potency [4] | Potency [5] | activity change, positive = activation ([6]; at 92.4 µM (top of the series)) 3.57% | Potency [7] | Potency [8] | Potency [9]

CCCCCCCC
inactive: Potency [1] | Potency [2] | Potency [3] | Potency [4] | Potency [5] | activity change, positive = activation ([6]; at 92.4 µM (top of the series)) 4.82% | Potency [10] | Potency [7] | Potency [8] | Potency [9]

O=C(O)CCN(C1(C(=O)NO)CCCC1)S(=O)(=O)c1ccc(Oc2ccc(F)cc2)cc1
inactive: Potency [1] | Potency [2] | Potency [3] | Potency [4] | Potency [5] | activity change, positive = activation ([6]; at 92.4 µM (top of the series)) 4.9% | Potency [10] | Potency [7] | Potency [8] | Potency [9]

C=CC(C)(CCC=C(C)C)OC=O (centres undefined)
inactive: Potency [1] | Potency [2] | Potency [3] | Potency [4] | Potency [5] | activity change, positive = activation ([6]; at 92.4 µM (top of the series)) 1.64% | Potency [10] | Potency [7] | Potency [8] | Potency [9]

Cc1nc(-c2ccc(Cl)cc2)oc1COC(C)(C)C(=O)O
inactive: Potency [1] | Potency [2] | Potency [3] | Potency [4] | Potency [5] | activity change, positive = activation ([6]; at 42.5 µM (top of the series)) 0.637% | Potency [10] | Potency [7] | Potency [8] | Potency [9]

O=C(O)c1cccc(C(F)(F)F)c1
inactive: Potency [1] | Potency [2] | Potency [3] | Potency [4] | Potency [5] | activity change, positive = activation ([6]; at 92.4 µM (top of the series)) -2.71% | Potency [10] | Potency [7] | Potency [8] | Potency [9]

O=C(/C=C/c1ccccc1)OC/C=C/c1ccccc1
inactive: Potency [1] | Potency [2] | Potency [3] | Potency [4] | Potency [5] | activity change, positive = activation ([6]; at 92.4 µM (top of the series)) 3.92% | Potency [10] | Potency [7] | Potency [8] | Potency [9]

Nc1nc(-c2ccccc2)cs1
active: activity change, positive = activation ([6]; at 92.4 µM (top of the series)) 41.7%
inactive: Potency [1] | Potency [2] | Potency [3] | Potency [4] | Potency [5] | Potency [10] | Potency [7] | Potency [8] | Potency [9]

CN(C)C(=O)COC(=O)Cc1ccc(OC(=O)c2ccc(N=C(N)N)cc2)cc1
inactive: Potency [1] | Potency [2] | Potency [3] | Potency [4] | Potency [5] | activity change, positive = activation ([6]; at 42.5 µM (top of the series)) -1.22% | Potency [10] | Potency [7] | Potency [8] | Potency [9]
